From PubChem BioAssay (EPA / NIEHS)
Where “and” joins values, the source holds several entries; their conditions need not be identical. Equal values may be shown once. Where a structure was tested more than once in an assay, its records may differ in their call. Calls of active or inactive are those of the source. How the source made its calls: active means hit-call score of the fitted dose curve at least 0.9, where 1 is the maximum; inactive means score below 0.9.

Assay: CCTE_Shafer_MEA_dev_per_network_spike_spike_number_mean: CCTE's Neural Network Formation Assay for Mean Number of Spikes in a Network Spike, Shafer Lab (AID 2284053)
Experimental: CCTE_Shafer_MEA_dev assay is conducted using Axion Biosystems 48 well microelectrode array (MEA) plates and Maestro recording system. Each well of the MEA plate contains a grid of 16 microelectrodes embedded in the culture surface. Electrically active cells, such as neurons, can be cultured over the electrodes, and electrical activity in these cells can be recorded extracellularly. The spontaneous firing of neurons is captured from each electrode on a microsecond timescale providing both temporally and spatially precise data. […] The CCTE_Shafer_MEA_dev assay uses primary cultures of rat cortical neurons. Recordings are made on days post-plating 5, 7, 9 and 12. As these cultures mature over time, neural networks develop functional activity and form cohesive networks in which electrical activity can be highly coordinated. CCTE_Shafer_MEA_dev_per_network_spike_spike_number_mean is 1 of 19 assay components of the CCTE_Shafer_MEA_dev assay. It measures the average number of spikes (action potential firings) in a network spike (temporally-clustered group of spikes across multiple electrodes) as the number of spikes that occur within a 0.05 s time window at the peak of a network spike divided by the total number of network spikes during a recording in a microelectrode array (MEA) using Axion Biosystems Maestro 768 channel amplifier with the AxIS adaptive spike detector. To collapse across multiple recordings made on days post-plating 5, 7, 9 and 12, the trapezoidal area-under-the-curve of the component is calculated.Data from the assay component CCTE_Shafer_MEA_dev_per_network_spike_spike_number_mean was analyzed into 1 assay endpoint. This assay endpoint, CCTE_Shafer_MEA_dev_per_network_spike_spike_number_mean, was analyzed in the negative analysis fitting direction relative to DMSO as the negative control and baseline of activity. Using a type of functional reporter, gain or loss-of-signal activity can be used to understand electrical activity.
On the day prior to culture, each well was coated thoroughly with 150 uL of 0.05% polyethyleneimine (PEI, Sigma Cat P3143) in 50 mM HEPES (Sigma Cat H7523) at a pH of 8. The plate was incubated at 37C for one hour. PEI was rinsed out with 500 uL of sterile water three times. Plates were stored at 4C until the day of culture. This culture was plated at a seeding density of 1.5 x 10^5 cells/well on a 48-well MEA plate, prepared as described above. Cells were administered via a 25 uL media/laminin ([…]; Sigma Cat L2020-1MG) drop directly onto the microelectrode array, as adding the cells with the laminin results in better attachment than pre-coating with laminin. After 2 hours, an additional 475 uL of cortical media was added and the cells returned to the incubator. Exposure starts at day 0 of plating and is continued over twelve days of network development until the experiment is terminated. Cells are fed with fresh medium on DIV 5 and 9, following the recordings on those days. The entire volume of media in the well is exchanged and any vehicle or compound treatment is renewed. Complete details are found in OP-NHEERL/ISTD/SBB/TJS/2015-03-r0 (available on request, email shafer.tim@epa.gov). Measurement of the electrical activity is non-invasive, and recordings can be made from the same plate over multiple different days of the culture. In cortical neurons, this allows for the measurement of extracellular action potentials over the period during which networks form in the MEA plate.

Structure (SMILES) | outcome | AC50
CCC(C)(C)C(=O)OC1=C(c2ccc(Cl)cc2Cl)C(=O)OC12CCCCC2 | inactive | 
O=S1OCC2C(CO1)C1(Cl)C(Cl)=C(Cl)C2(Cl)C1(Cl)Cl (centres undefined) |  | 8.24 µM (active)
COP(=S)(OC)Oc1ccc([N+](=O)[O-])cc1 |  | 24.6 µM (active)
CNC(=O)CSP(=S)(OC)OC | inactive | 50 µM (active)
Oc1cc(Cl)ccc1Oc1ccc(Cl)cc1Cl |  | 9.32 µM (active)
O=C(O)C(F)(F)C(F)(F)C(F)(F)C(F)(F)C(F)(F)C(F)(F)C(F)(F)F | inactive | 
O=S(=O)(O)C(F)(F)C(F)(F)C(F)(F)C(F)(F)C(F)(F)C(F)(F)C(F)(F)C(F)(F)F | inactive | 50 µM (active)
CC[C@H](C)[C@H]1O[C@]2(C=C[C@@H]1C)C[C@@H]1C[C@@H](C/C=C(\C)[C@@H](O[C@H]3C[C@H](OC)[C@@H](O[C@H]4C[C@H](OC)[C@@H](O)[C@H](C)O4)[C@H](C)O3)[C@@H](C)/C=C/C=C3\CO[C@@H]4[C@H](O)C(C)=C[C@@H](C(=O)O1)[C@]34O)O2 (tested in a mixture with another compound) |  | 6.69 nM (active) and 2.06 nM (active)
CC(C)N(C(=O)COc1nnc(C(F)(F)F)s1)c1ccc(F)cc1 | inactive | 15 µM (active)
CC1(c2ccc(Oc3ccccc3)cc2)OC(=O)N(Nc2ccccc2)C1=O (centres undefined) |  | 4.26 µM (active)
CC1(C)C(C=C(Cl)Cl)C1C(=O)OC(C#N)c1ccc(F)c(Oc2ccccc2)c1 (centres undefined) |  | 3.15 µM (active) and 12.1 µM (active) and 11.9 µM (active)
ClC1C(Cl)C(Cl)C(Cl)C(Cl)C1Cl (centres undefined) | inactive | 
COP(=O)(OC)OC=C(Cl)Cl | inactive | 1.94 µM (active)
O=C(O)COc1ccc(Cl)cc1Cl | inactive | 
O=[N+]([O-])/N=C1\NCCN1Cc1ccc(Cl)nc1 |  | 15 µM (active)
